Data taken from PubChem BioAssay (NCI).
About 83,000 compounds went through this panel and 20% of them were active in at least one assay; those are over-represented in the sample as a whole.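 Activity criterion: percent growth below 10, measured after cells in 96-well plates were exposed to a single compound concentration for 48 hours.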 Calls of active or inactive are those of the source.

Key:
Assay in all cases: NCI-60 one-dose screen, 48 h (100 = growth as untreated, 0 = no growth, -100 = all killed)
Conditions in all cases: 10 µM
RPMI-8226 leukemia = tested on: RPMI-8226 leukemia
OVCAR-8 ovarian = tested on: OVCAR-8 ovarian
OVCAR-5 ovarian = tested on: OVCAR-5 ovarian
OVCAR-4 ovarian = tested on: OVCAR-4 ovarian
SK-OV-3 ovarian = tested on: SK-OV-3 ovarian
IGROV1 ovarian = tested on: IGROV1 ovarian
OVCAR-3 ovarian = tested on: OVCAR-3 ovarian
HS 578T breast = tested on: HS 578T breast
NCI/ADR-RES ovarian = tested on: NCI/ADR-RES ovarian
T-47D breast = tested on: T-47D breast
BT-549 breast = tested on: BT-549 breast
MDA-MB-435 melanoma = tested on: MDA-MB-435 melanoma
SW-620 colon = tested on: SW-620 colon
MCF7 breast = tested on: MCF7 breast
HCT-116 colon = tested on: HCT-116 colon
HCC-2998 colon = tested on: HCC-2998 colon
KM12 colon = tested on: KM12 colon
MDA-MB-468 breast = tested on: MDA-MB-468 breast

Measured: growth

O=C1Nc2cc(-c3ccc(NC(=O)c4cccc([N+](=O)[O-])c4)cc3)ccc2/C1=C/c1ccc[nH]1
active: MCF7 breast 2.65% | MDA-MB-468 breast -10.9%
inactive: RPMI-8226 leukemia 82.9% | OVCAR-8 ovarian 90.4% | OVCAR-5 ovarian 99.6% | OVCAR-4 ovarian 52.3% | SK-OV-3 ovarian 115% | IGROV1 ovarian 95.7% | OVCAR-3 ovarian 99.4% | HS 578T breast 108% | NCI/ADR-RES ovarian 89.5% | T-47D breast 27.5% | BT-549 breast 120% | MDA-MB-435 melanoma 105% | SW-620 colon 79.8% | HCT-116 colon 103% | HCC-2998 colon 62.2% | KM12 colon 14.5%

COc1cc2c(cc1OC)/C(=C\c1sc(Nc3ccc(O)cc3)nc1O)C(C(=O)O)=N2
active: OVCAR-3 ovarian 3.64% | MDA-MB-435 melanoma -77.3% | MDA-MB-468 breast -1.14%
inactive: RPMI-8226 leukemia 16.1% | OVCAR-8 ovarian 22.8% | OVCAR-5 ovarian 34.6% | OVCAR-4 ovarian 54% | SK-OV-3 ovarian 47.3% | IGROV1 ovarian 34.3% | HS 578T breast 31% | NCI/ADR-RES ovarian 85.4% | T-47D breast 46.7% | BT-549 breast 57.2% | SW-620 colon 26.8% | MCF7 breast 12.3% | HCT-116 colon 21.4% | HCC-2998 colon 36.7% | KM12 colon 20.9%

COc1ccc(-c2nc(S(=O)(=O)c3ccc(C)cc3)c(S(C)(=O)=O)o2)cc1
inactive: SK-OV-3 ovarian 83.6%
active: RPMI-8226 leukemia -40.3% | OVCAR-8 ovarian -77.5% | OVCAR-5 ovarian -88% | OVCAR-4 ovarian -90.2% | IGROV1 ovarian -24% | OVCAR-3 ovarian -92.4% | HS 578T breast 8.31% | NCI/ADR-RES ovarian -62.4% | T-47D breast -75.7% | BT-549 breast -12.5% | MDA-MB-435 melanoma -97.1% | SW-620 colon -58.5% | MCF7 breast -53.1% | HCT-116 colon -0.211% | HCC-2998 colon -87.6% | KM12 colon -19% | MDA-MB-468 breast -92.9%

CCOc1ccc(/C=N/NC(=O)Cn2nc(Cc3ccccc3)c3onc(C)c3c2=O)cc1
active: OVCAR-8 ovarian 5.16% | SK-OV-3 ovarian -5.84% | HS 578T breast -12.7% | BT-549 breast 6.06% | MDA-MB-468 breast -7.05%
inactive: RPMI-8226 leukemia 76.2% | OVCAR-5 ovarian 60.9% | OVCAR-4 ovarian 10.6% | IGROV1 ovarian 38.5% | OVCAR-3 ovarian 14.7% | NCI/ADR-RES ovarian 16.1% | T-47D breast 44.9% | MDA-MB-435 melanoma 55.3% | SW-620 colon 43.3% | MCF7 breast 28.3% | HCT-116 colon 10.3% | HCC-2998 colon 60.6% | KM12 colon 66.4%

C=CC(=O)Nc1ccc(C(=O)/C=C/c2ccc(N(C)CCF)cc2)c(O)c1
active: RPMI-8226 leukemia 3.47% | OVCAR-8 ovarian -45.8% | OVCAR-5 ovarian -49.3% | SK-OV-3 ovarian 3.61% | IGROV1 ovarian -53.5% | OVCAR-3 ovarian -69% | NCI/ADR-RES ovarian 0.782% | T-47D breast 5.88% | BT-549 breast -65% | MDA-MB-435 melanoma -46.7% | SW-620 colon 5.99% | MCF7 breast -19.5% | HCT-116 colon -66.2% | HCC-2998 colon -78.4% | KM12 colon -82.6% | MDA-MB-468 breast -73.6%
inactive: OVCAR-4 ovarian 19.8% | HS 578T breast 19.7%

CC(=O)Nc1nc(-c2ccc(N3CCN(C)CC3)c(NS(=O)(=O)c3cccc4c(N(C)C)cccc34)c2)cs1
inactive: OVCAR-8 ovarian 76.7% | OVCAR-5 ovarian 83.4% | OVCAR-4 ovarian 68.8% | SK-OV-3 ovarian 63.9% | IGROV1 ovarian 84.8% | OVCAR-3 ovarian 78.9% | HS 578T breast 41% | NCI/ADR-RES ovarian 94.8% | T-47D breast 35.6% | BT-549 breast 36.6% | MDA-MB-435 melanoma 51.5% | SW-620 colon 70.9% | MCF7 breast 34.9% | HCT-116 colon 28.2% | HCC-2998 colon 43% | KM12 colon 59.8% | MDA-MB-468 breast 58.2%
active: RPMI-8226 leukemia 6.29%

CCOC(=O)C(Cc1ccccc1)N1C(=O)/C(=C/N2N=C(c3ccc(OC)cc3)CC2c2ccc3ccccc3c2)SC1=S (stereo not drawn)
active: RPMI-8226 leukemia 4.07% | SK-OV-3 ovarian 9.93% | HS 578T breast 1.03% | BT-549 breast -6.78% | MCF7 breast 0.163% | HCT-116 colon 7.1% | HCC-2998 colon -92% | KM12 colon 9.78% | MDA-MB-468 breast -34.1%
inactive: OVCAR-8 ovarian 17.1% | OVCAR-5 ovarian 39.3% | OVCAR-4 ovarian 35.1% | IGROV1 ovarian 13% | OVCAR-3 ovarian 15.1% | NCI/ADR-RES ovarian 54.1% | T-47D breast 14.6% | MDA-MB-435 melanoma 16.3% | SW-620 colon 13.4%

C=C[C@@]12CN3CC[C@]1(O)[C@@](C(=O)OC)(CO2)c1[nH]c2ccccc2c1C3
active: MDA-MB-468 breast -8.94%
inactive: RPMI-8226 leukemia 46.9% | OVCAR-8 ovarian 62.8% | OVCAR-5 ovarian 49.2% | OVCAR-4 ovarian 62.3% | SK-OV-3 ovarian 115% | IGROV1 ovarian 95.2% | OVCAR-3 ovarian 61.6% | HS 578T breast 80.5% | NCI/ADR-RES ovarian 49.1% | T-47D breast 40.8% | BT-549 breast 38.4% | MDA-MB-435 melanoma 32.7% | SW-620 colon 55% | MCF7 breast 42.6% | HCT-116 colon 57.9% | HCC-2998 colon 89.4% | KM12 colon 78%

CO[C@@H]1CSSC1Cn1nc(-c2ccc(Oc3ccccc3)cc2)c2c(N)ncnc21 (stereo partly drawn)
active: SK-OV-3 ovarian 1.98% | T-47D breast 7.37% | MDA-MB-435 melanoma -72.1% | HCT-116 colon 9.66% | MDA-MB-468 breast -12.9%
inactive: RPMI-8226 leukemia 34.6% | OVCAR-8 ovarian 75.5% | OVCAR-5 ovarian 62.5% | OVCAR-4 ovarian 53.3% | IGROV1 ovarian 53.1% | OVCAR-3 ovarian 56% | HS 578T breast 61.6% | NCI/ADR-RES ovarian 57.5% | BT-549 breast 35.5% | SW-620 colon 29.1% | MCF7 breast 16.5% | HCC-2998 colon 47.5% | KM12 colon 38%

COc1cc2c3c(n(CCCNC(C)C)c(=O)c2cc1OC)-c1nc2c(cc1C3=O)OCO2
active: RPMI-8226 leukemia -26.2% | OVCAR-8 ovarian -58% | OVCAR-5 ovarian -93.2% | OVCAR-3 ovarian -97.4% | NCI/ADR-RES ovarian -72% | MDA-MB-435 melanoma -86.9% | SW-620 colon -62.8% | MCF7 breast -89.8% | HCT-116 colon -60.4% | KM12 colon -90.1% | MDA-MB-468 breast -9.99%
inactive: OVCAR-4 ovarian 49.8% | SK-OV-3 ovarian 26.5% | IGROV1 ovarian 40.8% | HS 578T breast 88.8% | T-47D breast 43.9% | BT-549 breast 49.1% | HCC-2998 colon 65.5%

CC1(C)CC[C@]2(C(=O)N3CCOCC3)CC[C@]3(C)C(=CC[C@@H]4[C@@]5(C)CC[C@H](NCO)C(C)(C)[C@@H]5CC[C@]43C)[C@H]2C1
active: RPMI-8226 leukemia -38.5% | OVCAR-8 ovarian -73.5% | OVCAR-5 ovarian -99.9% | OVCAR-4 ovarian -89.5% | SK-OV-3 ovarian -86.4% | IGROV1 ovarian -85.6% | OVCAR-3 ovarian -82.7% | HS 578T breast -68.2% | NCI/ADR-RES ovarian -73.1% | T-47D breast -72.4% | BT-549 breast -92.2% | MDA-MB-435 melanoma -96.4% | SW-620 colon -88.8% | MCF7 breast -80.3% | HCT-116 colon -88.9% | HCC-2998 colon -78.1% | KM12 colon -90.5% | MDA-MB-468 breast -97%

COC[C@@H](CC(C)C)N=C1NC(=O)/C(=C/c2ccc3ncoc3c2)N1
active: RPMI-8226 leukemia 0.955% | OVCAR-5 ovarian -11.6% | SK-OV-3 ovarian -40.8% | IGROV1 ovarian 7.9% | OVCAR-3 ovarian -26.3% | T-47D breast -4.84% | BT-549 breast 2.39% | SW-620 colon 0.318% | MCF7 breast 1.91% | MDA-MB-468 breast -31.1%
inactive: OVCAR-8 ovarian 12.4% | OVCAR-4 ovarian 53.7% | HS 578T breast 25.9% | NCI/ADR-RES ovarian 20.3% | MDA-MB-435 melanoma 17.3% | HCT-116 colon 22.8% | HCC-2998 colon 36.7% | KM12 colon 16.4%

CNC(=O)c1cc(-c2ccc(NC(=O)Nc3ccc(C)cc3)cc2)nc2cccnc12
active: MDA-MB-468 breast -14.3%
inactive: RPMI-8226 leukemia 88.8% | OVCAR-8 ovarian 97.8% | OVCAR-5 ovarian 105% | OVCAR-4 ovarian 108% | SK-OV-3 ovarian 91.1% | IGROV1 ovarian 92.8% | OVCAR-3 ovarian 105% | HS 578T breast 106% | NCI/ADR-RES ovarian 94.3% | T-47D breast 89.6% | BT-549 breast 104% | MDA-MB-435 melanoma 109% | SW-620 colon 104% | MCF7 breast 45.6% | HCT-116 colon 89.7% | HCC-2998 colon 121% | KM12 colon 102%

CCN1CCN(c2ccc(NC(=O)Nc3ccc(-c4cc(C(=O)NC(C)C)c5ncccc5n4)cc3)cc2C(F)(F)F)CC1
active: RPMI-8226 leukemia -43.3% | OVCAR-8 ovarian -83.3% | OVCAR-5 ovarian -83.2% | OVCAR-4 ovarian -83.2% | SK-OV-3 ovarian -91% | IGROV1 ovarian -86% | OVCAR-3 ovarian -60.1% | HS 578T breast -37.7% | NCI/ADR-RES ovarian -66.9% | T-47D breast -66.5% | BT-549 breast -82.1% | MDA-MB-435 melanoma -92.9% | SW-620 colon -69.8% | MCF7 breast -89.9% | HCT-116 colon -94% | HCC-2998 colon -98.2% | KM12 colon -83.7% | MDA-MB-468 breast -91.1%

O=C(c1ccc(O)cc1)C1[C@H](c2ccc(Br)cc2)[C@@H](c2ccccc2)NC12C(=O)Nc1ccccc12 (stereo partly drawn)
inactive: RPMI-8226 leukemia 23% | OVCAR-8 ovarian 32.4% | OVCAR-5 ovarian 58.7% | OVCAR-4 ovarian 34.1% | SK-OV-3 ovarian 77.3% | IGROV1 ovarian 25.8% | OVCAR-3 ovarian 15% | HS 578T breast 28.5% | NCI/ADR-RES ovarian 22.4% | T-47D breast 38.4% | BT-549 breast 116% | MDA-MB-435 melanoma 13.4% | SW-620 colon 26.2% | HCT-116 colon 17.3%
active: MCF7 breast 8.43% | HCC-2998 colon -34.8% | KM12 colon 1.31% | MDA-MB-468 breast 0.478%

O=C(CSc1nnc(-c2c[nH]c3ccccc23)n1-c1ccccc1)Nc1ccc(C(=O)/C=C/c2ccc(Br)cc2)cc1
inactive: OVCAR-8 ovarian 95.6% | OVCAR-5 ovarian 93.3% | OVCAR-4 ovarian 91.2% | SK-OV-3 ovarian 88.3% | IGROV1 ovarian 80.5% | OVCAR-3 ovarian 81% | HS 578T breast 82.2% | NCI/ADR-RES ovarian 94.9% | T-47D breast 57.9% | BT-549 breast 87.4% | MDA-MB-435 melanoma 85.8% | SW-620 colon 97.6% | MCF7 breast 25.3% | HCC-2998 colon 94.4% | KM12 colon 72% | MDA-MB-468 breast 71.1%
active: RPMI-8226 leukemia 7.63% | HCT-116 colon -32.4%
